Measurements reported in PubChem BioAssay (Tox21).
“And” between values parts separate entries of the source, which are not always exact repeats. Equal values may be shown once. Unmarked numbers belong to inactive results. Results filed as inconclusive are left out. Entries that show only a call come without a potency. The source made the active and inactive calls. Unless noted, calls come from the whole dose curve; as a rule, active = well fitted curve in the direction sought with a large enough effect in the repeat runs; inconclusive = weak or mixed curves; inactive = no such curve, though single readings can be large; an effect the other way counts as inactive or inconclusive.

Legend:
[1] = qHTS assay to test for compound auto fluorescence at 535 nm (green) in HEK293 cells (AID 720680); note: potency is the fitted concentration of half-maximal effect
[2] = qHTS assay to test for compound auto fluorescence at 460 nm (blue) in HEK293 cell free culture (AID 720681); note: potency is the fitted concentration of half-maximal effect
Summary of the method: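 Blue fluorescence (Ex 405/Em 460 nm, triamterene-equivalent) was read immediately after pin transfer of compound or DMSO into medium (DMEM, 10% FBS) without cells.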

[3] = qHTS assay to test for compound auto fluorescence at 535 nm (green) in HEK293 cell free culture (AID 720682); note: potency is the fitted concentration of half-maximal effect
Summary of the method: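 Green-channel intensity (Ex/Em 485/535 nm) was recorded from compound-treated wells containing only DMEM with 10% FBS. Fluorescein provided the equivalency standard.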

[4] = qHTS assay to test for compound auto fluorescence at 590 nm (red) in HEK293 cell free culture (AID 720683)
Summary of the method: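 Red-channel autofluorescence of compounds in culture medium (DMEM, 10% FBS), no cells, measured at 540/590 nm. Rose Bengal sodium is the reference fluorophore for equivalence.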

[5] = qHTS assay to test for compound auto fluorescence at 590 nm (red) in HepG2 cell free culture (AID 720684)
Summary of the method: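 Plate contents were MEM with 10% FBS plus test compound or DMSO, no cells. Fluorescence was recorded with 540 nm excitation and 590 nm emission.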

[6] = qHTS assay to test for compound auto fluorescence at 460 nm (blue) in HepG2 cell free culture (AID 720685); note: potency is the fitted concentration of half-maximal effect
Summary of the method: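 Compound (23 nL) or DMSO pinned into cell-free MEM with 10% FBS; blue fluorescence read at 405/460 nm excitation/emission, expressed as auto-fluorescence equivalency to triamterene.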

[7] = qHTS assay to test for compound auto fluorescence at 535 nm (green) in HepG2 cell free culture (AID 720686); note: potency is the fitted concentration of half-maximal effect
[8] = qHTS assay to test for compound auto fluorescence at 460 nm (blue) in HepG2 cells (AID 720687); note: potency is the fitted concentration of half-maximal effect
Summary of the method: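 Blue-channel autofluorescence (Ex/Em 405/460 nm, triamterene-equivalent) was measured after 1 hr compound exposure at 37 C, 5% CO2. Cells were HepG2, plated overnight at 37 C in MEM plus 10% FBS.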

[9] = qHTS assay to identify small molecule antagonists of the glucocorticoid receptor (GR) signaling pathway - cell viability counter screen (AID 720693); note: nearly all actives have a fitted effect of over 55% in size; note: potency is the fitted concentration of half-maximal effect
[10] = qHTS assay for identifying genotoxic compounds that show differential cytotoxicity against isogenic chicken DT40 cell lines with known DNA damage response pathways - wild type cell line (AID 743012); note: nearly all actives have a fitted effect of over 60% in size; note: potency is the fitted concentration of half-maximal effect
Summary of the method: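 Cells (DT40 wild type, 300/well) are treated with DMSO-dissolved compounds after a ~0.5 h pre-incubation and kept 40 h at 37 C/5% CO2. Viability is then measured by CellTiter-Glo luminescence following 30 min at room temperature.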

[11] = qHTS assay for identifying genotoxic compounds that show differential cytotoxicity against isogenic chicken DT40 cell lines with known DNA damage response pathways - Rev3 mutant cell line (AID 743014); note: nearly all actives have a fitted effect of over 55% in size; note: potency is the fitted concentration of half-maximal effect
[12] = qHTS assay for identifying genotoxic compounds that show differential cytotoxicity against isogenic chicken DT40 cell lines with known DNA damage response pathways - Rad54/Ku70 mutant cell line (AID 743015); note: nearly all actives have a fitted effect of over 60% in size; note: potency is the fitted concentration of half-maximal effect
[13] = qHTS assay to identify small molecule antagonists of the androgen receptor (AR) signaling pathway - cell viability counter screen (AID 743033; note: nearly all actives have a fitted effect of over 45% in size; note: potency is the fitted concentration of half-maximal effect)
[14] = qHTS assay to identify small molecule antagonists of the androgen receptor (AR) signaling pathway using the MDA cell line - cell viability counter screen (AID 743041; note: nearly all actives have a fitted effect of over 45% in size)
Summary of the method: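 R1881-driven MDA-kb2 AR-luc cells, 3,000/well, were dosed with library compounds for 16 h; cell health came from CellTiter-Fluor fluorescence in the reporter wells.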

[15] = qHTS assay to identify small molecule antagonists of the thyroid receptor (TR) signaling pathway - cell viability counter screen (AID 743064); note: nearly all actives have a fitted effect of over 50% in size; note: potency is the fitted concentration of half-maximal effect
Summary of the method: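 In rat pituitary GH3.TRE-Luc reporter cells co-exposed to compound and 1 nM T3 for 23.5 h, cytotoxicity was assessed with CellTiter-Fluor in the same wells, read by fluorescence.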

[16] = target: Glucocorticoid receptor (Homo sapiens) (UniProt P04150); test: qHTS assay to identify small molecule antagonists of the glucocorticoid receptor (GR) signaling pathway (AID 720692; active = well fitted inhibition curve with a large enough effect in the signal ratio in the repeat runs, not every such curve was filed as active; the % refers to the signal ratio; note: potency is the fitted concentration of half-maximal effect)
Chain of Glucocorticoid receptor (Homo sapiens) (P04150 whole entry, looked up): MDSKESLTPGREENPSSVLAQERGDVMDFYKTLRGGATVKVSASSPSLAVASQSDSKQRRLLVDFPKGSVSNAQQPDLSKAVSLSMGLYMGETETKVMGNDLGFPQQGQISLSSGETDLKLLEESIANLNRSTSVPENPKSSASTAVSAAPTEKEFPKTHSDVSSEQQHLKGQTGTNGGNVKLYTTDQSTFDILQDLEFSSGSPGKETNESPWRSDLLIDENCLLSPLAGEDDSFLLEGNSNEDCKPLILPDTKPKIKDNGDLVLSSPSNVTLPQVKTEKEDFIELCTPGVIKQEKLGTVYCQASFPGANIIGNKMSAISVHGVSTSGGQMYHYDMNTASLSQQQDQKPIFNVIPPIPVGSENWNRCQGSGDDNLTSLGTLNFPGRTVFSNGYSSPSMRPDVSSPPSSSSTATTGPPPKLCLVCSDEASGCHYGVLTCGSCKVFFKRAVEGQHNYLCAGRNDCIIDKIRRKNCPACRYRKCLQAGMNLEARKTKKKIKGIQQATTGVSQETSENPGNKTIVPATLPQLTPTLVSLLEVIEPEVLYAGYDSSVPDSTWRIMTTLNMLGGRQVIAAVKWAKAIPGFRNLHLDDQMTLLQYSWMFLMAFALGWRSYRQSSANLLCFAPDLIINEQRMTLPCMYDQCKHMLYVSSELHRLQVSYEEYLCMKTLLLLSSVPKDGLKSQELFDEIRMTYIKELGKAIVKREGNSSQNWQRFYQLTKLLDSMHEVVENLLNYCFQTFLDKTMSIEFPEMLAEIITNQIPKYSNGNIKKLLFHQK
Summary of the method: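 Cells plated, rested 4 h at 37 C/5% CO2; compounds in DMSO pin-transferred; dexamethasone added to 5 nM final; 18 h at 37 C; B/G FRET substrate added, 2 h room temperature; fluorescence measured.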
Tags give direction and shape of the fitted curve or compound fluorescence and quenching.

SMILES: O=C(O)CCn1c2c(c3ccccc31)C[C@H](NS(=O)(=O)c1ccc(F)cc1)CC2
- Potency [1]: inactive
- Potency [2]: inactive
- Potency [3]: inactive
- Potency [4]: inactive
- Potency [5]: inactive
- Potency [6]: inactive
- Potency [7]: inactive
- Potency [8]: inactive
- Potency [9]: inactive
- Potency [10]: inactive
- Potency [11]: inactive
- Potency [12]: inactive
- Potency [13]: inactive
- Potency [14]: inactive
- Potency [15]: inactive

SMILES: CC(=O)Oc1ccc(C2(c3ccc(OC(C)=O)cc3)Oc3ccccc3NC2=O)cc1
- Potency [1]: inactive
- Potency [2]: inactive
- Potency [3]: inactive
- Potency [4]: inactive
- Potency [5]: inactive
- Potency [6]: inactive
- Potency [7]: inactive
- Potency [8]: inactive
- Potency [16]: 19 µM (active)
- Potency [13]: inactive
- Potency [14]: inactive

SMILES: C=CC(=C)CCC=C(C)C
- Potency [1]: inactive
- Potency [2]: inactive
- Potency [3]: inactive
- Potency [4]: inactive
- Potency [5]: inactive
- Potency [6]: inactive
- Potency [7]: inactive
- Potency [8]: inactive
- Potency [16]: inactive
- Potency [13]: inactive
- Potency [14]: inactive

SMILES: Oc1c(Br)cc(Br)c2cccnc12
- Potency [1]: inactive
- Potency [2]: inactive
- Potency [3]: inactive
- Potency [4]: inactive
- Potency [5]: inactive
- Potency [6]: inactive
- Potency [7]: inactive
- Potency [8]: inactive
- Potency [9]: inactive
- Potency [10]: 11.9 µM (active)
- Potency [11]: 11.9 µM (active)
- Potency [12]: 13.3 µM (active)
- Potency [13]: inactive
- Potency [14]: inactive
- Potency [15]: 26.6 µM (active)

SMILES: CCCCCCOc1cc(C)c(O)c(C)c1C
- Potency [1]: inactive
- Potency [2]: inactive
- Potency [3]: inactive
- Potency [4]: inactive
- Potency [5]: inactive
- Potency [6]: inactive
- Potency [7]: inactive
- Potency [8]: inactive
- Potency [9]: 49.6 µM (active)
- Potency [10]: 19.6 µM (active)
- Potency [11]: 22 µM (active)
- Potency [12]: 15.5 µM (active)
- Potency [14]: inactive
- Potency [15]: 49.2 µM (active)

SMILES: Nc1ccc2cc3ccc(N)cc3nc2c1
- Potency [1]: 11.2 µM [fluorescent] (active)
- Potency [2]: 11.2 µM (active)
- Potency [3]: 11.2 µM [fluorescent] (active)
- Potency [4]: inactive
- Potency [5]: inactive
- Potency [6]: 11.2 µM [fluorescent] (active)
- Potency [7]: 11.2 µM [fluorescent] (active) and 7.08 µM [fluorescent] (active)
- Potency [8]: 12.6 µM [fluorescent] (active)
- Potency [9]: 19 µM (active)
- Potency [10]: 2.66 µM (active) and 5.45 µM (active)
- Potency [11]: 2.98 µM (active) and 2.73 µM (active)
- Potency [12]: 1.33 µM (active) and 1.37 µM (active)

SMILES: Cc1cccc(C)c1NC(=O)CN1CCN(CCCC(c2ccc(F)cc2)c2ccc(F)cc2)CC1
- fluorescence, % of fluorescein [1]: 0.0034% [at 18.6 µM]
- fluorescence, % of fluorescent control [2]: -0.178% [at 18.6 µM]
- activity change [3]: 0.0074% [at 18.6 µM, stronger effect = higher value]
- fluorescence, % of fluorescent control [4]: -0.297% [at 18.6 µM]
- fluorescence, % of Rose Bengal [5]: -0.0617% [at 18.6 µM]
- fluorescence, % of fluorescent control [6]: -0.0263% [at 18.6 µM]
- fluorescence, % of fluorescein control [7]: 0.0052% [at 18.6 µM]
- fluorescence, % of fluorescent control [8]: -0.0418% [at 18.6 µM]
- Potency [9]: inactive
- Potency [11]: 5.69 µM (active)
- Potency [12]: 7.17 µM (active)
- Potency [13]: inactive
- Potency [14]: inactive

SMILES: CC(C)c1ccc(O)c(C(C)C)c1
- Potency [1]: inactive
- Potency [2]: inactive
- Potency [3]: inactive
- Potency [4]: inactive
- Potency [5]: inactive
- Potency [6]: inactive
- Potency [7]: inactive
- Potency [8]: inactive
- Potency [9]: inactive
- Potency [11]: 54.5 µM (active)
- Potency [12]: 48.6 µM (active)
- Potency [13]: 49 µM (active)
- Potency [14]: inactive
